Measured values as given in PubChem BioAssay.
The source made the active and inactive calls.

How the values were obtained:
[1] = biological target: Albumin (Bos taurus) (UniProt P02769); assay: bovine serum albumin binders on microarray, profiling panel, artefact control for SMM control protein annotation, biochemical, small-molecule microarray, Alexa647 label, 635/667 nm fluorescence (AID 1118); conditions: BSA-A647 binding, fluorescence 635 nm, higher = more signal;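 further: score merges 667 nm emission intensity and signal-to-noise per printed compound spot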
Sequence of Albumin (Bos taurus) (P02769 whole entry, looked up): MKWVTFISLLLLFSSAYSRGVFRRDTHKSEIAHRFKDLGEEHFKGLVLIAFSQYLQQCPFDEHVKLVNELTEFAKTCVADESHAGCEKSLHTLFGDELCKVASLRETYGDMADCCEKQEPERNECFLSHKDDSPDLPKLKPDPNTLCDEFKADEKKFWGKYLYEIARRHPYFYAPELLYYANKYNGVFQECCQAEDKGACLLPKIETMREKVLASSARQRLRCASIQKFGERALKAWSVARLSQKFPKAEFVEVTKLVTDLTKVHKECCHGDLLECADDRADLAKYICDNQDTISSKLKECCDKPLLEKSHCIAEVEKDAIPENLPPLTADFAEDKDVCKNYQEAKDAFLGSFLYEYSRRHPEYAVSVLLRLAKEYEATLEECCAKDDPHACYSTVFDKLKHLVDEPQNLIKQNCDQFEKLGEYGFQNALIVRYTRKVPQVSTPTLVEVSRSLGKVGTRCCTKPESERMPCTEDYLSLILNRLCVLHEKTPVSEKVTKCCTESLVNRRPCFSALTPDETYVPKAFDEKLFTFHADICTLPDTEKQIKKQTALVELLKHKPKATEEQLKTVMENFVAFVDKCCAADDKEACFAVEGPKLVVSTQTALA

[2] = small-molecule microarray binders of probe aXIP, primary screen, biochemical, NeuroSMM set, 635/667 nm fluorescence (AID 1119); conditions: higher = more signal, called active from +8 up or from −8 down;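 further: probe is the protein aXip251-270 applied at 1 µg/mL to compound-printed slides; binding of probe to printed compounds measured as 667 nm fluorescence plus signal to noise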
[3] = small-molecule binders of probe aNOTCH3, primary screen, biochemical, small-molecule microarray, 635/667 nm fluorescence (AID 1120); conditions: higher = more signal;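 further: probe is a biotin-tagged antibody raised against NOTCH3 rather than NOTCH3 protein; score merges spot fluorescence near 667 nm with spot signal to noise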
[4] = small-molecule binders of probe aNOTCH2, primary screen, biochemical, small-molecule microarray, 635/667 nm fluorescence (AID 1121); conditions: higher = more signal;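 further: score merges feature fluorescence read at 667 nm with its signal to noise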
[5] = biological target: Carbonic anhydrase 2 (Homo sapiens) (UniProt P00918); assay: CAII small-molecule binders, profiling panel, biochemical, small-molecule microarray, Alexa647-labelled CAII (AID 1122); conditions: CAII-A647 binding fluorescence, higher = more signal
[6] = COS7 lysate on small-molecule microarray, probe aHis, 635 nm (AID 1123); conditions: COS7 cell lysate, fluorescence, higher = more signal;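 further: z-score combines 667nm fluorescence intensity with signal-to-noise per printed compound spot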
[7] = compound binding in COS7 lysate, probe aLAP1, primary screen, cell lysate, small-molecule microarray (AID 1124); conditions: probe aLAP1, fluorescence, higher = more signal;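 further: lysate comes from COS7 cells expressing LAP1 and is applied at 0.3 µg/mL; score merges spot fluorescence near 667 nm with signal-to-noise over triplicate slides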
[8] = tested on: Sam68 (KHDRBS1); assay: Sam68 small-molecule binders, primary screen, biochemical, small-molecule microarray, 635 nm fluorescence (AID 1125); conditions: small-molecule microarray binding, higher = more signal;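 further: score merges 667 nm channel intensity with signal to noise over triplicate slides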
[9] = tested on: Chordin-like protein 2 (CHRDL2); assay: CHRDL2 small-molecule binders, primary screen, biochemical, small-molecule microarray, 635 nm fluorescence (AID 1126); conditions: small-molecule microarray binding, fluorescence 635 nm; higher = more signal;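 further: printed compound slides probed with Chrdl2 protein at 4 µg/mL for 1 h at 4 C; score merges 667 nm emission intensity with signal to noise over three replicate slides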
[10] = biological target: Concanavalin-A (Canavalia ensiformis) (UniProt P02866); assay: ConA small-molecule binders, primary screen, artefact control for SMM control protein annotation, biochemical, small-molecule microarray, Alexa647 label, 635 nm (AID 1127); conditions: ConA-A647 binding fluorescence, higher = more signal;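 further: z combines 667 nm emission intensity with signal-to-noise across three replicate slides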
Sequence of Concanavalin-A (Canavalia ensiformis) (P02866 whole entry, looked up): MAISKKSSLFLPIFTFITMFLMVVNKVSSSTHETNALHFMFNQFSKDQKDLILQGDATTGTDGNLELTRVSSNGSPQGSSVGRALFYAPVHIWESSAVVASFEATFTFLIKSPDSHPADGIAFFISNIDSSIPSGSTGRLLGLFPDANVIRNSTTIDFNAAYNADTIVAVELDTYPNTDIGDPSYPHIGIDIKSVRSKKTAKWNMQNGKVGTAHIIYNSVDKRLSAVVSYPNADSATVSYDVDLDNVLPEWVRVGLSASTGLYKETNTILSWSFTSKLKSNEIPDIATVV

[11] = anti-His antibody binders, primary screen, artefact control for SMM control protein annotation, biochemical, small-molecule microarray, 635 nm fluorescence (AID 1128); conditions: anti-His Alexa647 antibody binding, higher = more signal;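 further: score merges feature fluorescence with signal-to-noise for each printed compound spot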
[12] = tested on: Human papillomavirus type 1a E7 protein (residues 1-88); assay: HPV1a E7 small-molecule binders, primary screen, biochemical, small-molecule microarray, residues 1-88, 635 nm (AID 1129); conditions: small-molecule microarray binding, fluorescence 635 nm; higher = more signal
[13] = biological target: Focal adhesion kinase 1 (Homo sapiens) (UniProt Q05397); assay: small-molecule microarray binders of FAK, primary screen, biochemical, 635/667 nm fluorescence, BSA, DTT (AID 1130); conditions: PTK2 binding, 635 nm fluorescence, higher = more signal;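 further: composite of spot emission at 667 nm and signal to noise over triplicate slides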
Sequence of Focal adhesion kinase 1 (Homo sapiens) (Q05397 whole entry, looked up): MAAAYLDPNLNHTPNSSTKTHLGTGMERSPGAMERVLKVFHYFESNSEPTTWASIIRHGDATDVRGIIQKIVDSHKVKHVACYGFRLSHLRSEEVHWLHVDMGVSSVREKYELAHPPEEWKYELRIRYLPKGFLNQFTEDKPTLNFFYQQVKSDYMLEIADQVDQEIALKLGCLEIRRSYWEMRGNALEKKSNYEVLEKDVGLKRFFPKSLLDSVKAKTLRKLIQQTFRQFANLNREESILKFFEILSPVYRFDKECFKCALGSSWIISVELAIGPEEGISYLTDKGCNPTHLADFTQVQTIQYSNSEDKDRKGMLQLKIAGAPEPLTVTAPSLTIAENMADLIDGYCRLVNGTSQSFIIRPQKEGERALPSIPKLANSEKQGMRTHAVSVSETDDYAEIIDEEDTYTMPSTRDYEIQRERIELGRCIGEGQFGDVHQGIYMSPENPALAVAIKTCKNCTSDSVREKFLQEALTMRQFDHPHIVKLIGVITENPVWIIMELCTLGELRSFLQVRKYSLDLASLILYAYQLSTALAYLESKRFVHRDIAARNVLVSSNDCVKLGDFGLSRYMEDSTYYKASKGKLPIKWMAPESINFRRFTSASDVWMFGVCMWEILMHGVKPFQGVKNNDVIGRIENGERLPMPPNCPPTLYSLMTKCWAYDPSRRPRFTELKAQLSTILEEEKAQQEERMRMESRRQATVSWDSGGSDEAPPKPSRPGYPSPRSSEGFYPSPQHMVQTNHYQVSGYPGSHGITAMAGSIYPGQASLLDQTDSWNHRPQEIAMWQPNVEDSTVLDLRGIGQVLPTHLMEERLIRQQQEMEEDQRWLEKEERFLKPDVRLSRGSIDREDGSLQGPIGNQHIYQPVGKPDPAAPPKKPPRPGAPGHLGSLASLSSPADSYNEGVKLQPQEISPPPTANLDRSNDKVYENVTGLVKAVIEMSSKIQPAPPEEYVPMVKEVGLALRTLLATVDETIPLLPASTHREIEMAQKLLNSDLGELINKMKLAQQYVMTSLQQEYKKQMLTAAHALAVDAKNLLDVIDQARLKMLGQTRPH

[14] = tested on: Fibrinogen (Alexa647-labelled); assay: fibrinogen binders on compound microarrays, profiling panel, artefact control for SMM control-protein annotation, biochemical, small-molecule microarray, 635/667 nm fluorescence (AID 1131); conditions: fibrinogen-A647 binding fluorescence, higher = more signal;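 further: z-score merges 667 nm fluorescence with per-spot signal-to-noise over triplicate slides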
[15] = biological target: Follistatin (Homo sapiens) (UniProt P19883); assay: follistatin binders on small-molecule microarrays, primary screen, biochemical, small-molecule microarray, 635/667 nm fluorescence (AID 1132); conditions: FST binding, 635 nm fluorescence, higher = more signal
Sequence of Follistatin (Homo sapiens) (P19883 whole entry, looked up): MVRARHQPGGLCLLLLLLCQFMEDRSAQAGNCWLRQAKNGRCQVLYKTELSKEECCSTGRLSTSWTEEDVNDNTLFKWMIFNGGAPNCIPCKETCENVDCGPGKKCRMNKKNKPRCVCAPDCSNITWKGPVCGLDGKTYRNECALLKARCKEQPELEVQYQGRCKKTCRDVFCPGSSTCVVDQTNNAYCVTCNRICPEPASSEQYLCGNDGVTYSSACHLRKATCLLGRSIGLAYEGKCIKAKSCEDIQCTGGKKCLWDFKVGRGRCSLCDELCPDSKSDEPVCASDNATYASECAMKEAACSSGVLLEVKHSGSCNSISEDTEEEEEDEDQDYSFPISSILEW

[16] = biological target: Fibroblast growth factor 2 (Homo sapiens) (UniProt P09038); assay: FGF2 binders on small-molecule microarrays, primary screen, biochemical, small-molecule microarray, 635/667 nm fluorescence (AID 1133); conditions: small-molecule microarray binding, FGF2, fluorescence 635/667; higher = more signal
Sequence of Fibroblast growth factor 2 (Homo sapiens) (P09038 whole entry, looked up): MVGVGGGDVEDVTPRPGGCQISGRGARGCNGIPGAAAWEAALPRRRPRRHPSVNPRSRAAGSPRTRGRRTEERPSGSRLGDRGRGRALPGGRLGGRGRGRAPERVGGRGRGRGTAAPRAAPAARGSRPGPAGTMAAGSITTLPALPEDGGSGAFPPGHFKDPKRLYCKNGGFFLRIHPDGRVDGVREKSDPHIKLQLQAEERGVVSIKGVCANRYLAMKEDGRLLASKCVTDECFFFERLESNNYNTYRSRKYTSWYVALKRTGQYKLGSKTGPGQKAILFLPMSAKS

[17] = mitochondrial membrane potential change in A549 cells, profiling panel, cell-based, JC-1 fluorescence, basal, 24 h, 100 nL (AID 1138); conditions: higher = more signal;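 further: A549 lung adenocarcinoma cells under basal conditions with no added stimulus; test concentration not given here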
[18] = tested on: Lefty1; assay: Lefty1 binders on small-molecule microarrays, primary screen, biochemical, small-molecule microarray, 635/667 nm fluorescence (AID 1139); conditions: small-molecule microarray binding, fluorescence 635/667; higher = more signal
[19] = tested on: wheat germ agglutinin (Triticum aestivum), Alexa647-labelled; assay: wheat germ agglutinin binders on compound microarrays, profiling panel, artefact control for SMM control-protein annotation, biochemical, small-molecule microarray, 635/667 nm fluorescence (AID 1140); conditions: WGA-A647 binding, 635 nm fluorescence, higher = more signal;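 further: score merges 667 nm feature emission with signal to noise over triplicate slides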
[20] = biological target: Luciferin 4-monooxygenase (Photinus pyralis) (UniProt P08659); assay: firefly luciferase enzyme inhibitors, primary screen, biochemical, luminescence, purified enzyme, 2006 set (AID 1141); conditions: SteadyGlo luminescence, 30 min, higher = more signal, called active from +8 up or from −8 down;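 further: cell-free assay with purified firefly luciferase at 100 ng per well in PBS; test concentration not given here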
Sequence of Luciferin 4-monooxygenase (Photinus pyralis) (P08659 whole entry, looked up): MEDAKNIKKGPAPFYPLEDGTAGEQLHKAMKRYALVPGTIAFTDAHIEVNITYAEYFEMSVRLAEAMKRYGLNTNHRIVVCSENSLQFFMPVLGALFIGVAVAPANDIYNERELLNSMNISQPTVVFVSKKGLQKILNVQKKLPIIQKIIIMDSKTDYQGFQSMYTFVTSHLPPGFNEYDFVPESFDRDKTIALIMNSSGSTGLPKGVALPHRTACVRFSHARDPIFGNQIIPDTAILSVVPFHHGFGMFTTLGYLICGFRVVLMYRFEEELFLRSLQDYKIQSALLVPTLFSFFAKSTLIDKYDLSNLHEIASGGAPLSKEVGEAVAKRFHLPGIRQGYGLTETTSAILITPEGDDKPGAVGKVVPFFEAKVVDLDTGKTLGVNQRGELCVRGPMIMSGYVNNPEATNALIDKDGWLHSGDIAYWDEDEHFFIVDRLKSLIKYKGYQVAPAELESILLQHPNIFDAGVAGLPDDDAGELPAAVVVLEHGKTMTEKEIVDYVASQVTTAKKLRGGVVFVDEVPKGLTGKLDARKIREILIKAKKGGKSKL

SMILES | composite z-score [1] | composite Z-score [2] | composite z-score [3] | composite z-score [4] | composite z-score [5] | composite z-score [6] | composite z-score [7] | composite z-score [8] | composite z-score [9] | composite z-score [10] | composite z-score [11] | composite z-score [12] | composite z-score [13] | composite z-score [14] | composite z-score [15] | composite z-score [16] | z-score [17] | composite z-score [18] | composite z-score [19] | z-score [20]
CC(C)c1ccc(NN2C(C(O)c3c(F)cccc3Cl)C=CC3C(=O)N(c4ccccc4)C(=O)C32)cc1 (stereo not given) | 0.913 | -0.193 (inactive) | 0.704 | 0.395 | 0.187 | 2.26 | 0.584 | 1.14 | -0.297 | 1.11 | 0.825 | 1.13 | 0.823 | 0.935 | 1.02 | -0.0904 | -1.27 | -0.0553 | 0.959 | -1.12 (inactive)
CCOC(=O)C1=C[C@@H](C(C)C)N(S(=O)(=O)c2ccc(C)cc2)[C@H]1c1ccc(C(C)C)cc1 | 0.822 | 0.376 (inactive) | 0.0538 | -0.0148 | 0.39 | 1.81 | 0.586 | 1.31 | 0.241 | 1.07 | 0.408 | 1.15 | 1.54 | 0.915 | 1.23 | -0.067 | 2.96 | 0.752 | 0.734 | 2.41 (inactive)
CC(C)N1C(=O)[C@@]2(c3ccc([N+](=O)[O-])cc3)CC(=O)N(CC34CC5CC(CC(C5)C3)C4)[C@@H]2c2ccc(CO)cc21 | -0.747 | -0.0775 (inactive) | 0.49 | -0.237 | -0.531 | 0.773 | 0.632 | -0.507 | -1.27 | 0.134 | -0.193 | -1.05 | -0.553 | -1.1 | 0.0163 | -0.934 | 0.58 | 0.0347 | 1.23 | -0.322 (inactive)
CCOC(=O)C[C@H]1[C@H](OC(=O)c2ccc(-c3ccccc3)cc2)[C@@H](NC(=O)Cc2ccc(OC)cc2)c2cc(OCCCO)ccc2N1C(=O)c1ccc2ccccc2n1 | 0.647 | -1.15 (inactive) | 0.0408 | -0.0288 | 0.19 | 1.24 | 0.561 | 0.891 | -0.62 | 0.762 | 0.262 | 0.644 | 0.529 | 0.897 | -0.0303 | -0.433 | 0.895 | 0.484 | 0.419 | -0.639 (inactive)
Cc1cc(C)c(C(O)C2C=CC3C(=O)N(C)C(=O)C3N2Nc2ccccc2)c(C)c1 (stereo not given) | 0.72 | 2.43 (inactive) | 1.35 | 0.818 | 0.784 | 1.2 | 0.781 | 0.485 | 0.452 | 0.143 | 1.83 | 0.496 | 0.471 | 0.992 | 0.72 | -0.0568 | 0.362 | -0.765 | 0.847 | 0.568 (inactive)
CC(C)N1C(=O)c2ccccc2[C@@H](C(=O)NCCCN(C)C)[C@@H]1c1ccc(CO)cc1 | 0.955 | -0.109 (inactive) | -0.15 | 0.0364 | 0.901 | 0.82 | 0.0206 | 0.297 | -1.91 | 0.289 | 0.0674 | -0.163 | 1.13 | -0.305 | -0.631 | -0.521 | -0.864 | -1.12 | 0.705 | 0.571 (inactive)
Cc1ccc(S[C@]2(C(=O)O)CC(=O)N(C3Cc4ccccc4C3)[C@@H]2c2ccc(CO)cc2I)cc1 | -0.133 | -0.0549 (inactive) | -0.0725 | -0.0799 | 0.675 | 1.1 | 0.672 | -0.0018 | 0.0442 | 0.181 | 0.198 | 0.27 | 0.148 | 0.439 | 1.09 | -0.499 | 0.478 | -0.936 | 0.513 | 0.285 (inactive)
COCCOC(=O)N1C(=O)[C@@]2(c3cc(C#Cc4ccc(OC)cc4)ccc31)[C@H](C(=O)N1CCN(c3ncccn3)CC1)[C@H]1C(=O)O[C@H](c3ccccc3)[C@H](c3ccccc3)N1[C@@H]2c1ccc(O)cc1 | 0.259 | 0.0527 (inactive) | -0.112 | -0.0277 | 0.287 | 0.722 | 0.232 | 0.634 | -0.0397 | 0.762 | 0.136 | 0.64 | 1.2 | -0.126 | 0.755 | 0.633 | -0.334 | 0.331 | 0.428 | -0.938 (inactive)
CCOC(=O)C[C@H]1[C@H](OC(=O)Cc2ccc3c(c2)OCO3)[C@@H](NC(=O)C2CCCCC2)c2cc(OCCCO)ccc2N1C(=O)Cc1ccc(OC)cc1 | 0.343 | -0.145 (inactive) | 0.369 | -0.0993 | 0.231 | 0.557 | 0.366 | 1.15 | 0.107 | 0.343 | 0.135 | 0.807 | 0.673 | 0.66 | 0.139 | 0.221 | 2.5 | 0.333 | 0.0679 | -1.27 (inactive)
COCCOC(=O)N1C(=O)[C@@]2(c3cc(C#CCC(C(=O)OC)C(=O)OC)ccc31)[C@H](c1ccccc1OCCO)N1[C@H](c3ccccc3)[C@H](c3ccccc3)OC(=O)[C@H]1[C@@H]2C(N)=O | 0.101 | -0.167 (inactive) | 0.173 | -0.0357 | 0.503 | 2.03 | 1.5 | 1.25 | 0.237 | 1.07 | 2.79 | 1.19 | -0.418 | 0.942 | 1.08 | 1.29 | 0.833 | 0.714 | 1.1 | -0.834 (inactive)
CCCCC=C[C@@H](NC(=O)c1ccc(C(=O)OC)cc1)c1ccccc1 | 0.924 | -0.213 (inactive) | 0.313 | -0.171 | 0.235 | 1.81 | 0.327 | 1.15 | -0.14 | 0.887 | 0.59 | 1.05 | 0.694 | 0.875 | 0.293 | 0.0889 | 0.769 | 0.335 | 0.658 | 1.73 (inactive)
CN(C)C(=O)[C@@]1(CCC(=O)OC(C)(C)C)N=C(c2ccc(OCCCO)cc2)O[C@H]1c1ccccc1 | 0.955 | 0.58 (inactive) | 0.519 | -0.0125 | 0.842 | 3.16 | 0.55 | 0.926 | -0.719 | 0.683 | 3.44 | 1.11 | 0.384 | 0.65 | 0.381 | -0.309 | -0.457 | -0.943 | 0.798 | -0.874 (inactive)
COCCOC(=O)N1C(=O)[C@@]2(c3cc(C#CCNC(N)=O)ccc31)[C@H](c1ccc(O)cc1)N1[C@H](c3ccccc3)[C@H](c3ccccc3)OC(=O)[C@H]1[C@@H]2C(=O)NC[C@H](O)c1ccccc1 | -0.302 | 0.297 (inactive) | 0.108 | -0.0165 | 0.044 | 0.956 | 0.608 | 1.13 | 1.38 | 1.16 | -0.49 | 0.802 | -0.133 | 0.793 | 1.34 | 1.19 | -1.05 | 1.13 | 0.69 | 0.0103 (inactive)
C#CCN(C(/C=C/c1ccccc1)CO)C(C(=O)O)c1ccccc1 (stereo not given) | -0.56 | 0.535 (inactive) | -0.389 | -0.181 | -0.199 | -0.21 | -0.0599 | -1.12 | 0.0041 | 0.0529 | -0.375 | -1.19 | 0.492 | 0.116 | -0.523 | -0.354 | -1.04 | -0.346 | -0.0819 | -0.104 (inactive)
COc1ccc([Si](C)(C)[C@@H]2[C@@H](CCn3cc([C@H](O)c4ccccc4)nn3)O[C@]3(C(=O)N(Cc4ccc(N5C(=O)c6cccc7cccc5c67)cc4)c4ccccc43)[C@H]2C)cc1 | 0.033 | -0.196 (inactive) | -0.13 | -0.155 | 0.403 | 0.791 | 0.017 | 0.268 | -0.177 | -0.13 | 0.448 | -0.412 | -0.465 | -0.151 | -0.7 | -0.513 | 1.57 | -0.236 | -0.101 | -0.303 (inactive)
CC(C)(C)OC(=O)CC[C@@]1(C(=O)NCCN2CCOCC2)N=C(c2ccc(OCCCO)cc2)O[C@@H]1c1ccccc1 | 1.03 | -0.548 (inactive) | 0.209 | 0.0129 | 0.539 | 1.46 | 0.275 | 1.3 | -0.0233 | 1.17 | 1.37 | 1.19 | 0.111 | 1.01 | 1.28 | 0.695 | 1.59 | 0.499 | 1.22 | -1.66 (inactive)
C=CC[C@@]1(C(=O)NCC(O)CO)N=C(c2ccc(OCCCO)cc2)O[C@@H]1c1ccccc1N=[N+]=[N-] (stereo not given in full) | 1.04 | 0.338 (inactive) | 0.266 | 0.0007 | 0.778 | 3.7 | 1.02 | 0.931 | -0.982 | 0.97 | 2.92 | 1.12 | -0.121 | 0.415 | 0.849 | -0.0851 | -0.921 | 0.003 | 1.12 | -11.2 (active)
